Shown are actives, neighbours in structure and some others; about 2.4% of the full set was active somewhere.
D2 antagonist – antagonizes the human D2 dopamine receptor; HEK293 TREx D2 cells, calcium flux, dopamine EC80; inhibition, % at 10 µM; 2% of 340,000 active; AID 485344; in the data active = inhibition above about 30%; inactive = below that, where a call was filed
Target sequence (P14416 whole entry, looked up): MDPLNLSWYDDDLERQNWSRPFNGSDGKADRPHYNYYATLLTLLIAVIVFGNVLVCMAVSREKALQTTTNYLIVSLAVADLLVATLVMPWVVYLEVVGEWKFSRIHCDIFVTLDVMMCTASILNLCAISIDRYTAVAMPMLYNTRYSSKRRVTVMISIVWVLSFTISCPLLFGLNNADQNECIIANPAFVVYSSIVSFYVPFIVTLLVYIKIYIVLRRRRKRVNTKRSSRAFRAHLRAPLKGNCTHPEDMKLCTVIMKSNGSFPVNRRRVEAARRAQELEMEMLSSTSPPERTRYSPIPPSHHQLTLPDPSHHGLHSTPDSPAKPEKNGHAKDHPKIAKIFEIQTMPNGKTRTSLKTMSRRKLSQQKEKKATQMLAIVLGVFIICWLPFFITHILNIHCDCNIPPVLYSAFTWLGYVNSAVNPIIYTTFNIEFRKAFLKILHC
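Cells plated overnight at 30 C with tetracycline; no-wash calcium dye, 30–90 min RT; 10 s baseline; compound pinned; 180 s read; EC80 dopamine added; another 180 s read.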
D2 ag-1 – human D2 receptor agonism in beta-arrestin assay; DiscoveRx PathHunter D2 beta-arrestin, luminescence, 90 min; 100% = 57 uM dopamine signal; activation, % (no concentration beside the values); 0.084% of 360,000 active; AID 624465; in the data active = activation above about 40%; inconclusive = between about 15% and that limit
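Agonist mode: compounds alone added to overnight-plated D2 PathHunter cells for 90 min at 37 C, with 57 uM final dopamine (EC100) defining full response. Beta-arrestin recruitment detected by chemiluminescent reagent, read after 1 h at ambient temperature.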
D2 PAM-1 – human D2 receptor positive allosteric modulation | potentiation, % (test concentration not listed) | AID 624464 | P14416 | 0.23% of 360,000 active | DiscoveRx D2 beta-arrestin cells, luminescence, 90 min; 100% = 57 uM dopamine signal; in the data active = potentiation above about 50%; inconclusive = mostly about 30% to 49%
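PathHunter D2 cells, attached overnight at 37 deg C, received compound in DMSO plus dopamine at EC20 (50 nM final) for 90 min at 37 deg C. Beta-arrestin recruitment was read as luminescence after 1 h with detection reagent at ambient temperature.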
D2 PAM-2 – positive allosteric modulators of human D2 dopamine receptor; 0.34% of 340,000 active; HEK293 T-REx D2, calcium flux, EC20 dopamine potentiation; P14416; AID 485347; potentiation, % at 10 µM;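 active = potentiation over 3 SD above the plate norm, cut at about 30% in these data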
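Primary screen. Calcium kinetics in induced HEK293 T-REx D2 cells: compound pre-addition 180 s, EC20 dopamine, 180 s more.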
D2 ag-2 – agonists of human D2 dopamine receptor; HEK293 T-REx D2 cells, calcium flux agonist mode; activation, % at 2 µM; 0.53% of 340,000 active; AID 485358;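 active = activation over 3 SD above normal in the single-dose calcium agonist read, cut at about 30% in these data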
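Agonism scored from kinetic calcium signal (1 read/sec, 180 s) following compound pin transfer, after a 10 s baseline. Cells: HEK293 Trex line expressing inducible D2 receptor coupled to calcium, dye-loaded after overnight culture at 30 C.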
A number is an active result; . = inactive; ? = inconclusive; / = not tested or not shown.

SMILES | D2 antagonist | D2 ag-1 | D2 PAM-1 | D2 PAM-2 | D2 ag-2
COc1ccc(-c2cc(C(=O)NCc3ccc(F)cc3)c3c(-c4ccc(F)cc4)[nH]nc3n2)cc1OC | / | / | / | . | .
O=c1oc(-c2ccc(O)c(O)c2)cc2cc(O)cc(O)c12 | / | ? | 51 | / | /
COC(=O)c1ccc(C2C(Oc3ccccc3)C(=O)N2CCc2ccc(F)cc2)cc1 (centres undefined) | 36.3 | . | . | . | .
COc1cccc(S(=O)(=O)Nc2cccc(C(=O)N3CCOCC3)c2)c1 | 36 | . | . | . | .
Nc1cc([N+](=O)[O-])ccc1Nc1ccccc1 | . | . | . | . | .
Cc1cc(=O)oc2c(C)c(OCC(=O)N3CCN(c4ccc(F)cc4)CC3)ccc12 | . | . | . | . | .
CC(NC(=O)c1ccco1)C(=O)N1CCN(C(c2ccccc2)c2ccccc2)CC1 (centres undefined) | . | . | 57 | . | .
O=[N+]([O-])c1ccc(Cl)c(S(=O)(=O)N2CCCCCC2)c1 | . | . | 70 | . | .
COC(=O)c1ccc(NC(=S)Nc2ccc(O)cc2)cc1 | . | . | . | . | .
Cc1ccc(C)c(-c2nc3cc(N)ccc3o2)c1 | . | . | . | 33 | .
Cc1cccc(C)c1NC(=O)CN1C(=O)S/C(=C\c2cccn2-c2cccc(C(=O)O)c2)C1=O | . | . | . | . | .
CCOc1cc(C(=O)O/N=C(\N)c2ccc([N+](=O)[O-])cc2)cc(OCC)c1OCC | . | ? | 76 | . | .
Cc1ccc(N2CCN(C(=O)c3c4c(nc5ccccc35)C(=O)N(C3CCCCC3)C4)CC2)c(C)c1 | / | / | / | . | .
CN(C)/C=N/c1ncc(C(=O)c2ccc(Cl)cc2Cl)s1 | . | . | . | . | .
CC(C)CN1CCN(Cc2cccn2-c2ccccn2)CC1CCO (centres undefined) | . | . | . | . | .
COc1cc(/C=C(/C(=O)O)c2ccc(-c3ccccc3)cc2)cc(OC)c1OC | . | . | . | 30 | .
CCc1cc(C(=O)NNC(=O)CCl)sc1C | . | . | . | . | .
CC(C)=C(NC(=O)c1ccccc1)C(=O)NC(Cc1ccccc1)C(=O)O (centres undefined) | 38.9 | . | . | . | .
Cn1nc(C(=O)NNC(=O)COc2ccccc2)c2ccccc2c1=O | . | . | . | . | .
Cc1cccc(NC(=O)Cn2c(=O)n(CCc3ccccc3)c(=O)c3sc4ccccc4c32)c1 | / | / | / | . | .
COc1cc(C(=O)Nc2cc(S(C)(=O)=O)ccc2Cl)ccc1OCC(=O)N1CCOCC1 | 36 | . | . | . | .
CCC(C)(C)n1nnnc1C(c1ccccn1)N1CCCCC1 (centres undefined) | 51.8 | . | . | . | .
COc1ccc(C2OC[C@H]3O[C@H](O)[C@H](NC(C)=O)[C@@H](O)[C@@H]3O2)cc1 (some centres undefined) | 52.9 | . | . | . | .
Cn1c(CNC(=O)CSc2nc(-c3ccccc3F)nc3cc(=O)[nH]n23)nc2ccccc21 | / | / | / | . | .
Cc1ccc(C)c(OCCn2c(-c3ccc(Cl)cc3)nc3ccccc3c2=O)c1C | / | / | / | . | .
SMILES | D2 antagonist | D2 ag-1 | D2 PAM-1 | D2 PAM-2 | D2 ag-2
CCn1cc(C(=O)N2CCN(c3ccccc3)CC2)c(=O)c2cc(S(=O)(=O)N3CCCC3)ccc21 | / | / | / | . | .
O=C1CCCN1c1ncc(S(=O)(=O)c2ccc([N+](=O)[O-])cc2)s1 | . | ? | 54 | . | .
COc1ccccc1OCCCCN1CCN(c2ccccc2OC)CC1 | . | . | . | . | .
NC(N)=Nc1cc2ccccc2c2ccccc12 | 37.5 | / | / | . | 67.8
COc1cccc(-c2onc3ccc(C4(C)OCCO4)cc23)c1 | . | ? | . | . | .
CCOc1ccccc1NC(=O)CSc1ccc2nc(-c3ccccc3)cn2n1 | / | / | / | . | /
N=C1/C(=C\c2coc3ccccc3c2=O)C(=O)N=C2SC=CN12 | . | . | . | . | 117
COc1ccc(S(=O)(=O)O/N=C2\CCSc3ccc(C)cc32)cc1 | . | . | 72 | . | .
CON(C)c1nc(Oc2ccc(=O)[nH]n2)nc(N(C)C)n1 | . | . | . | 45 | .
COc1cc2c(C)nc(C)c(C#N)c2cc1OC | . | . | . | 39 | .
CCC(C)(C)NC(=O)C(c1cccnc1)N(C(=O)c1csnn1)c1ccccc1 (centres undefined) | . | . | . | 40 | .
O=C(COC(=O)C1(c2ccccc2)CC1)N1CCN(c2ccc(F)cc2)CC1 | 35.5 | . | . | . | .

High-throughput results from PubChem.
